{"source": "PubChem BioAssay (EPA / NIEHS)", "note": "Active and inactive are the calls of the source. The calls were made as follows: active = hit-call score of the fitted dose curve at least 0.9, where 1 is the maximum; inactive = score below 0.9."}
{"test": "ATG_GRE_CIS: Attagene CIS-FACTORIAL HepG2 Assay for human Glucocorticoid Response Elements (GRE) (AID 2282947)", "conditions": "HepG2 GRE cis-reporter, Attagene multiplex mRNA; actives raise or lower the signal", "summary_of_the_method": "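Transient MRTU transfection of human HepG2 liver cells; cis-regulated reporters report endogenous factors. 24 h dosing → RNA isolation → RT-PCR → 6-FAM primer extension → HpaI cut → CE fragment analysis. Bidirectional fit, DMSO negative control.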"}
{"smiles": "c1ccc2c(c1)sc1ccccc12", "outcome": "inactive"}
{"smiles": "CC(O)C#N", "note": "(stereo not drawn)", "outcome": "inactive"}
{"smiles": "OCC(F)(F)OC(F)(F)C(F)(F)OC(F)(F)CO", "outcome": "inactive"}
{"smiles": "CCCCN(CCCC)N=O", "outcome": "inactive"}
{"smiles": "CC(O)C(F)(F)C(F)(F)F", "note": "(stereo not drawn)", "outcome": "inactive"}
{"smiles": "CCN(CC)c1ccccc1", "outcome": "inactive"}
{"smiles": "O=C(O)C(F)(F)C(F)(F)C(=O)O", "outcome": "inactive"}
{"smiles": "CCCCc1ccccc1", "outcome": "inactive"}
{"smiles": "N#Cc1c(-c2ccc(Cl)cc2)[nH]c(C(F)(F)F)c1Br", "outcome": "inactive"}
{"smiles": "O=[N+]([O-])c1ccccc1", "outcome": "inactive"}
{"smiles": "CCOC(=O)c1ccccc1C(=O)OCC", "outcome": "inactive"}
{"smiles": "c1nc[nH]n1", "outcome": "inactive"}
{"smiles": "CCC(C)(C)c1ccc(O)cc1", "outcome": "inactive"}
{"smiles": "c1cc2c3c(cccc3c1)CC2", "outcome": "inactive"}
{"smiles": "O=C(O)C(Cl)Cl", "outcome": "inactive"}
{"test": "ATG_ISRE_CIS: Attagene CIS-FACTORIAL HepG2 Assay for human Interferon Regulatory Factor 1 (IRF1) binding to an Interferon-Stimulated Response Element (ISRE) (AID 2282948)", "conditions": "HepG2 ISRE cis-reporter (Attagene), mRNA transcription readout; actives raise or lower the signal", "summary_of_the_method": "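Transfected HepG2 (multiple reporter transcription units, cis elements) dosed 24 h. RNA → oligo(dT) RT → PCR → 6-FAM primer extension → HpaI → CE. DMSO = negative control/baseline.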"}
{"smiles": "O=C(O)C(F)(F)OC(F)(F)C(F)(F)OC(F)(F)C(=O)O", "outcome": "inactive"}
{"smiles": "N#Cc1cc([N+](=O)[O-])ccc1N", "outcome": "inactive"}
{"smiles": "COP(=O)(O)OC", "outcome": "inactive"}
{"smiles": "CCOS(=O)(=O)OCC", "outcome": "inactive"}
{"smiles": "Nc1cc2c3c(c1)C(c1ccccc1)=N[C@@H](NC(=O)c1cccnc1)C(=O)N3CC2", "outcome": "inactive"}
{"smiles": "Oc1ccc(I)cc1", "outcome": "inactive"}
{"smiles": "C/C(=N\\NC(=O)Nc1cc(F)cc(F)c1)c1ncccc1C(=O)O", "outcome": "inactive"}
{"smiles": "CCOP(=S)(OCC)SCSCC", "outcome": "inactive"}
{"smiles": "OCC(F)(F)OC(F)(F)C(F)(F)OC(F)(F)C(F)(F)OC(F)(F)CO", "outcome": "inactive"}
{"smiles": "[N-]=[N+]=[N-]", "outcome": "inactive"}
{"smiles": "O=S1(=O)OCC2C(CO1)C1(Cl)C(Cl)=C(Cl)C2(Cl)C1(Cl)Cl", "note": "(stereo not drawn)", "AC50": "100 µM (active)"}
{"smiles": "Oc1ccccc1Br", "outcome": "inactive"}
{"smiles": "FC(F)(F)C(F)(C(F)(F)F)C(F)(F)C(F)(F)CC1CO1", "note": "(stereo not drawn)", "outcome": "inactive"}
{"smiles": "C=CC(=O)OCC(CC)(COC(=O)C=C)COC(=O)C=C", "AC50": "42.4 µM (active)"}
{"smiles": "CC1(C)CN=C(NN=C(/C=C/c2ccc(C(F)(F)F)cc2)/C=C/c2ccc(C(F)(F)F)cc2)NC1", "AC50": "18.4 µM (active)"}
{"smiles": "CCOP(=S)(OCC)SCn1nnc2ccccc2c1=O", "outcome": "inactive"}
{"smiles": "O=C(O)C=CC(F)(C(F)(F)F)C(F)(F)F", "outcome": "inactive"}
{"smiles": "O=C(O)C(F)(OC(F)(F)C(F)(F)C(F)(F)F)C(F)(F)F", "note": "(stereo not drawn)", "outcome": "inactive"}
{"smiles": "CC1=C(C(=O)Nc2ccccc2)S(=O)(=O)CCO1", "AC50": "30.2 µM (active)"}
{"smiles": "O=P1(N(CCCl)CCCl)NCCCO1", "note": "(stereo not drawn)", "outcome": "inactive"}
{"smiles": "OCC1CO1", "note": "(stereo not drawn)", "outcome": "inactive"}
{"smiles": "Nc1ccc(Cl)cc1", "outcome": "inactive"}
{"smiles": "CNC(=O)Oc1ccc(N(C)C)c(C)c1", "outcome": "inactive"}
{"smiles": "Nc1ccc(Sc2ccc(N)cc2)cc1", "outcome": "inactive"}
{"smiles": "c1ccc2c(c1)sc1ccccc12", "outcome": "inactive"}
{"smiles": "CC(O)C#N", "note": "(stereo not drawn)", "outcome": "inactive"}
{"smiles": "OCC(F)(F)OC(F)(F)C(F)(F)OC(F)(F)CO", "outcome": "inactive"}
{"smiles": "CCCCN(CCCC)N=O", "outcome": "inactive"}
{"smiles": "CC(O)C(F)(F)C(F)(F)F", "note": "(stereo not drawn)", "outcome": "inactive"}
{"smiles": "CCN(CC)c1ccccc1", "outcome": "inactive"}
{"smiles": "O=C(O)C(F)(F)C(F)(F)C(=O)O", "outcome": "inactive"}
{"smiles": "CCCCc1ccccc1", "outcome": "inactive"}
{"smiles": "N#Cc1c(-c2ccc(Cl)cc2)[nH]c(C(F)(F)F)c1Br", "AC50": "1 µM (active)"}
{"smiles": "O=[N+]([O-])c1ccccc1", "outcome": "inactive"}
{"smiles": "CCOC(=O)c1ccccc1C(=O)OCC", "outcome": "inactive"}
{"smiles": "c1nc[nH]n1", "outcome": "inactive"}
{"smiles": "CCC(C)(C)c1ccc(O)cc1", "outcome": "inactive"}
{"smiles": "c1cc2c3c(cccc3c1)CC2", "outcome": "inactive"}
{"smiles": "O=C(O)C(Cl)Cl", "outcome": "inactive"}
{"test": "ATG_M_32_CIS: Attagene CIS-FACTORIAL HepG2 Assay for M32 Transcription Factor (Internal Marker) (AID 2282949);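 also: background control marker of the multiplexed CIS panel rather than a real target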", "conditions": "HepG2 Attagene cis-factorial M32 reporter, mRNA; actives raise or lower the signal", "summary_of_the_method": "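Fluorescent capillary electrophoresis peaks of HpaI-digested, FAM-labelled RT-PCR reporter products give the signal. Source: transiently transfected human liver HepG2 cells, 24 h after chemical dosing; bidirectional fitting against DMSO.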"}
{"smiles": "O=C(O)C(F)(F)OC(F)(F)C(F)(F)OC(F)(F)C(=O)O", "outcome": "inactive"}
{"smiles": "N#Cc1cc([N+](=O)[O-])ccc1N", "outcome": "inactive"}
{"smiles": "COP(=O)(O)OC", "outcome": "inactive"}
{"smiles": "CCOS(=O)(=O)OCC", "outcome": "inactive"}
{"smiles": "Nc1cc2c3c(c1)C(c1ccccc1)=N[C@@H](NC(=O)c1cccnc1)C(=O)N3CC2", "outcome": "inactive"}
{"smiles": "Oc1ccc(I)cc1", "outcome": "inactive"}
{"smiles": "C/C(=N\\NC(=O)Nc1cc(F)cc(F)c1)c1ncccc1C(=O)O", "outcome": "inactive"}
{"smiles": "CCOP(=S)(OCC)SCSCC", "outcome": "inactive"}
{"smiles": "OCC(F)(F)OC(F)(F)C(F)(F)OC(F)(F)C(F)(F)OC(F)(F)CO", "outcome": "inactive"}
{"smiles": "[N-]=[N+]=[N-]", "outcome": "inactive"}
{"smiles": "O=S1(=O)OCC2C(CO1)C1(Cl)C(Cl)=C(Cl)C2(Cl)C1(Cl)Cl", "note": "(stereo not drawn)", "outcome": "inactive"}
{"smiles": "Oc1ccccc1Br", "outcome": "inactive"}
{"smiles": "FC(F)(F)C(F)(C(F)(F)F)C(F)(F)C(F)(F)CC1CO1", "note": "(stereo not drawn)", "outcome": "inactive"}
{"smiles": "C=CC(=O)OCC(CC)(COC(=O)C=C)COC(=O)C=C", "outcome": "inactive"}
{"smiles": "CC1(C)CN=C(NN=C(/C=C/c2ccc(C(F)(F)F)cc2)/C=C/c2ccc(C(F)(F)F)cc2)NC1", "AC50": "17.4 µM (active)"}
{"smiles": "CCOP(=S)(OCC)SCn1nnc2ccccc2c1=O", "outcome": "inactive"}
{"smiles": "O=C(O)C=CC(F)(C(F)(F)F)C(F)(F)F", "outcome": "inactive"}
{"smiles": "O=C(O)C(F)(OC(F)(F)C(F)(F)C(F)(F)F)C(F)(F)F", "note": "(stereo not drawn)", "outcome": "inactive"}
{"smiles": "CC1=C(C(=O)Nc2ccccc2)S(=O)(=O)CCO1", "outcome": "inactive"}
{"smiles": "O=P1(N(CCCl)CCCl)NCCCO1", "note": "(stereo not drawn)", "outcome": "inactive"}
{"smiles": "OCC1CO1", "note": "(stereo not drawn)", "outcome": "inactive"}
{"smiles": "Nc1ccc(Cl)cc1", "outcome": "inactive"}
{"smiles": "CNC(=O)Oc1ccc(N(C)C)c(C)c1", "outcome": "inactive"}
{"smiles": "Nc1ccc(Sc2ccc(N)cc2)cc1", "outcome": "inactive"}
{"smiles": "c1ccc2c(c1)sc1ccccc12", "outcome": "inactive"}
{"smiles": "CC(O)C#N", "note": "(stereo not drawn)", "outcome": "inactive"}
{"smiles": "OCC(F)(F)OC(F)(F)C(F)(F)OC(F)(F)CO", "outcome": "inactive"}
{"smiles": "CCCCN(CCCC)N=O", "outcome": "inactive"}
{"smiles": "CC(O)C(F)(F)C(F)(F)F", "note": "(stereo not drawn)", "outcome": "inactive"}
{"smiles": "CCN(CC)c1ccccc1", "outcome": "inactive"}
{"smiles": "O=C(O)C(F)(F)C(F)(F)C(=O)O", "outcome": "inactive"}
{"smiles": "CCCCc1ccccc1", "outcome": "inactive"}
{"smiles": "N#Cc1c(-c2ccc(Cl)cc2)[nH]c(C(F)(F)F)c1Br", "outcome": "inactive"}
{"smiles": "O=[N+]([O-])c1ccccc1", "outcome": "inactive"}
{"smiles": "CCOC(=O)c1ccccc1C(=O)OCC", "outcome": "inactive"}
{"smiles": "c1nc[nH]n1", "outcome": "inactive"}
{"smiles": "CCC(C)(C)c1ccc(O)cc1", "outcome": "inactive"}
{"smiles": "c1cc2c3c(cccc3c1)CC2", "outcome": "inactive"}
{"smiles": "O=C(O)C(Cl)Cl", "outcome": "inactive"}
